The record followed here is ChEMBL document CHEMBL3988442, “University of Dundee, Small-Polar-MMV Screening Library” (2021).

The test concerns the target AMP-activated protein kinase, AMPK (Homo sapiens) (UniProt P54646+O43741+P54619+Q9UGJ0+Q9Y478+Q13131+Q9UGI9). In words: AMP-dependent Kinase enzyme assay. An in vitro enzyme assay that detects ADP turnover that is directly proportional to AMPK activity. This uses naive AMPK that is activated during the assay with MK-8722. In kind it is functional. The arrangement: scale not given: direction of the effect not stated beside the values. Conditions: 30 µM.
Turning to `CN(CCc1ccccn1)C(=O)Cn1cc(-c2ccccc2)nn1`, the Percent Effect was -0.117%.
Take `COCCN1CCN(Cc2coc(-c3ccccc3Cl)n2)CC1`: the Percent Effect was -1.56%.
With `Cc1cc(CNC(=O)N2CCOC(c3ccccc3Cl)C2)no1` (centres undefined) the figure was -7.62%; with `O=S(=O)(c1cccnc1)N1CCCCC1CCN1CCOCC1` (centres undefined), 16.1%.
As for `COc1cnc(N2CC(N3CCOCC3)C2)nc1-c1ccnn1C`, the figure is -7.62%; as for `CCN(CC(=O)NC(C)C)C(=O)c1csc(Cc2ccccc2)n1`, -2.97%; as for `N#Cc1ccc(SCCC(=O)NC(N)=O)cc1`, -6.73%.
As for `Cn1ncc2c(N[C@@H]3C[C@@H]4CC[C@H]3C4)nc(-c3ccncc3)nc21`, the figure is 12.7%.
Take `Cc1n[nH]c(C)c1CCC(=O)N1CCc2c(nc[nH]c2=O)C1`: the Percent Effect was -0.287%.
With `Cc1cc(C)c(C#N)c(NCCn2cnnc2C(C)C)n1` the figure was 2.2%; with `C[C@H](N)C(=O)N1CCC(c2[nH]ncc2-c2ccccc2)CC1`, -8.96%.
As for `Cc1nn(-c2ccccc2)c2nc(C(C)(C)CN3CCN(C)CC3)[nH]c12`, the figure is 9.98%.
With `CN1CCN(CC2(O)CCCN(S(=O)(=O)c3cn[nH]c3)CC2)CC1` (centres undefined) the figure was 13%; with `CCOCCOC(C)C(=O)Nc1nccn1Cc1ccccc1` (centres undefined), -2.1%; with `CO[C@@H]1c2ccccc2C2(CCN(C(=O)CNS(C)(=O)=O)CC2)[C@H]1O`, 19.3%.
`COc1ncc(NCc2ccsc2)cc1C(N)=O`: the Percent Effect came out at 5.38%.
With `CN(C)c1nc2c(c(=O)[nH]1)CCN(C(=O)C1CCCO1)C2` (centres undefined) the figure was 2.77%; with `CCCOc1cc(CNC(=O)Nc2cccc(C(C)=O)c2)ccn1`, -3.21%; with `O=C1NCCN(CC2CCCCC2)C1CC(=O)N1CCc2n[nH]cc2C1` (centres undefined), -8.97%.
